This is an account of results in PubChem BioAssay (EPA / NIEHS).

Results filed as inconclusive are left out. Activity calls are given as the source filed them. The calls were made as follows: active = hit-call score of the fitted dose curve at least 0.9, where 1 is the maximum; inconclusive = response in the unintended direction; inactive = score below 0.9.

Usually AC50 stands for the concentration at which the activity in the assay is half-maximal.

Test [1] deals with bovine Gamma-Aminobutyric Acid Type A Receptor BDZ, alpha 1 site (GABARa1), GABRA1 (gene 780973) (UniProt P08219). Kind of test: NVS_LGIC_bGABARa1: NovaScreen (NVS) Ligand-Gated Ion Channel Assay for bovine Gamma-Aminobutyric Acid Type A Receptor BDZ, alpha 1 site (GABARa1) (AID 2283321). Put shortly:
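Bovine cortex membrane preparation, benzodiazepine site on GABA-A alpha1; specific radioligand displacement read after 0.75 h by filtration and scintillation. Screen at 25 uM, then singleton titrations up to 50 uM; DMSO baseline.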

Test [2] deals with rat Glutamate, AMPA Site (AMPA), Gria1 (gene 50592) (UniProt P19490). Kind of test: NVS_LGIC_rAMPA: NovaScreen (NVS) Ligand-Gated Ion Channel Assay for rat Glutamate, AMPA Site (AMPA) (AID 2283324). The method in brief: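 Screening at 25 uM in duplicate preceded concentration series reaching 50 uM for qualifying compounds. Radioligand displacement on rat forebrain membranes, 1 h, filter-based scintillation readout; reduced binding relative to DMSO.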

Test [3] deals with rat Neonicotinoid receptor (NNR), Chrna7 (gene 25302) (UniProt Q05941). Kind of test: NVS_LGIC_rNNR_BungSens: NovaScreen (NVS) Ligand-Gated Ion Channel Assay for rat Neonicotinoid receptor (NNR) (AID 2283315). Put shortly: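 Rat cortical membrane preparation incubated 2.5 h with tritiated or iodinated radioligand and test chemical. Bound radioactivity was filtered and counted by scintillation, and displacement was analysed against DMSO.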

In test [4] the target is rat Neurokinin-3 Receptor (NK3), Tacr3 (gene 24808) (UniProt P16177). Put plainly: NVS_GPCR_rNK3: NovaScreen (NVS) G Protein-Coupled Receptor Assay for rat Neurokinin-3 Receptor (NK3) (AID 2283310). Put shortly: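 Filter-based radioligand displacement on rat cortex membrane preparations, read by scintillation 2 h post-dose. Chemicals first tested in duplicate at 25 uM; actives followed up in concentration series with a 50 uM maximum.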

The target in test [5] is Voltage-dependent N-type calcium channel subunit alpha-1B (Rattus norvegicus) (UniProt Q02294). Kind of test: NVS_IC_rCaChN: NovaScreen (NVS) Ion Channel Assay for rat Calcium Channel, Type N (CaChN) (AID 2283317).
The target in test [6] is rat Opioid Receptor, Non-selective Sodium (Na+) Binding, Oprm1 (gene 25601) (UniProt P33535). Kind of test: NVS_GPCR_rOpiate_NonSelectiveNa: NovaScreen (NVS) G Protein-Coupled Receptor Assay for rat Opioid Receptor, Non-selective Sodium (Na+) Binding (AID 2283311). Put shortly:
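Filtration radioligand binding on rat forebrain membrane preparations, read 1.5 h after dosing. Single-concentration 25 µM primary screen in duplicate, followed by singleton concentration series to 50 µM max for actives; DMSO baseline.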

The target of test [7] is Sodium channel protein type 1 subunit alpha (Rattus norvegicus) (UniProt P04774). Put plainly: NVS_IC_rNaCh_site2: NovaScreen (NVS) Ion Channel Assay for rat Sodium Channel, Site 2 (NaCh) (AID 2283322).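 Also: hit means loss of radioligand binding signal relative to DMSO so AC50 marks displacement.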 Put shortly: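 Initial duplicate single-point testing at 25 uM, followed by concentration-response runs for actives. Binding of radioligand to rat forebrain membranes quantified after 1 h via filter-based radiodetection.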

Test [8] is described as follows: NVS_IC_rCaDHPRCh_L: NovaScreen (NVS) Ion Channel Assay for rat Calcium Channel, Type L, Dihydropyridine Site (CaDHPRCh_L) (AID 2283320). The method in brief:
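Rat cortex membrane preparation; dihydropyridine-site radioligand displacement read 1 h post-dose by filtration and scintillation. Primary single-point screen 25 uM in duplicate, then concentration series to 50 uM maximum; DMSO as negative control.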

Test [9] addresses rat Vasopressin 1 Receptor (V1), Avpr1a (gene 25107) (UniProt P30560). Put plainly: NVS_GPCR_rV1: NovaScreen (NVS) G Protein-Coupled Receptor Assay for rat Vasopressin 1 Receptor (V1) (AID 2283316). The method in brief:
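Concentration-response up to 50 uM for chemicals passing a threshold such as 30% inhibition in an initial duplicate 25 uM screen. Displacement of radioligand from rat liver membranes measured after 1.5 h by filtration and scintillation.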

The target in test [10] is bovine Gamma-Aminobutyric Acid Type A Receptor BDZ, alpha 5 site (GABARa5), GABRA5 (gene 523515) (UniProt Q08E50). Put plainly: NVS_LGIC_bGABARa5: NovaScreen (NVS) Ligand-Gated Ion Channel Assay for bovine Gamma-Aminobutyric Acid Type A Receptor BDZ, alpha 5 site (GABARa5) (AID 2283323). Put shortly: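 Tested first in duplicate at a single 25 uM, with hits re-run in concentration series to a 50 uM maximum. Bovine hippocampal membranes; specific radioligand displacement measured by filter scintillation counting 1 hr post-dose.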

In test [11] the target is rat Opioid Receptor, Non-selective Binding, Oprm1 (gene 25601) (UniProt P33535). Put plainly: NVS_GPCR_rOpiate_NonSelective: NovaScreen (NVS) G Protein-Coupled Receptor Assay for rat Opioid Receptor, Non-selective Binding (AID 2283318). The method in brief:
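Filter-based radioligand displacement using rat forebrain membrane preparations, measured 1.5 h post-dosing. Single-concentration duplicate screen at 25 uM, follow-up in concentration series; activity taken as signal loss relative to DMSO.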

The target in test [12] is Metabotropic glutamate receptor 1 (Rattus norvegicus) (UniProt P23385). Put plainly: NVS_GPCR_rmMGluR1: NovaScreen (NVS) G Protein-Coupled Receptor Assay for rat Glutamate Metabotropic Receptor 1 (MGluR1) (AID 2283305). Put shortly: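 Binding to native receptor from rat cerebellum extract, measured as displacement of a radioligand (scintillation counting, filter separation) after 1 hour. Compounds tested at 25 uM in duplicate, then titrated to a 50 uM maximum.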

Test [13] has as its target Adra2b (gene 24174) (UniProt P19328). Kind of test: NVS_GPCR_rmAdra2B: NovaScreen (NVS) G Protein-Coupled Receptor Assay for hybird cells Adrenergic, Alpha 2B Receptor (Adra2B) (AID 2283306). Put shortly:
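Compounds screened first at 25 uM in duplicate, with actives followed up in concentration-response; specific radioligand displacement from hybrid neuroglioma/blastoma cell membrane preparations measured by filter scintillation counting after 1 h, normalized to DMSO.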

In test [14] the target is rat Neurokinin-1 Receptor (NK1), Tacr1 (gene 24807) (UniProt P14600). Kind of test: NVS_GPCR_rNK1: NovaScreen (NVS) G Protein-Coupled Receptor Assay for rat Neurokinin-1 Receptor (NK1) (AID 2283309). Put shortly: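 Competitive radioligand binding to NK1 in rat submaxillary membranes, 1 h incubation, filtration and scintillation read-out. Compounds first screened at 25 uM in duplicate, then concentration-response for actives; signal loss relative to DMSO.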

Test [15] concerns the target rat Somatostatin Receptor (SST), Sstr1 (gene 25033) (UniProt P28646). Kind of test: NVS_GPCR_rSST: NovaScreen (NVS) G Protein-Coupled Receptor Assay for rat Somatostatin Receptor (SST) (AID 2283314). Put shortly: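 Single-concentration duplicate screen (25 uM), then concentration-response up to 50 uM for chemicals passing a threshold such as 30% inhibition. Membranes came from rat forebrain. Binding was measured 1 h post-dose by filter radiodetection and scintillation, relative to DMSO.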

The test system of test [16] is NCBI gene 257648. Put plainly: NVS_IC_rCaChN: NovaScreen (NVS) Ion Channel Assay for Calcium Channel, Type N (CaChN) (AID 2283317).
Test [17] deals with NCBI gene 24521. Kind of test: NVS_IC_rKATPCh: NovaScreen (NVS) Ion Channel Assay for rat Potassium Channel, ATP-Sensitive (KATPCh) (AID 2283319). Put shortly:
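Primary duplicate screen at 25 uM, then singleton concentration series to 50 uM maximum, in a rat cortex membrane radioligand displacement assay. Binding measured by filtration and scintillation 2 h post-dose; DMSO baseline.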

Test [18] concerns the target rat Gamma-Aminobutyric Acid Type B Receptor (GABBR), Gabbr1 (gene 81657) (UniProt Q9Z0U4). Put plainly: NVS_GPCR_rGABBR: NovaScreen (NVS) G Protein-Coupled Receptor Assay for rat Gamma-Aminobutyric Acid Type B Receptor (GABBR) (AID 2283301). Put shortly: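 Rat cortical membrane preparation, competitive radioligand binding for 1 h with filtration and scintillation readout. Actives from duplicate single-point 25 uM screening proceeded to concentration series with 50 uM top concentration.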

The target of test [19] is rat Histamine Receptor (H3), Hrh3 (gene 85268) (UniProt Q9QYN8). Put plainly: NVS_GPCR_rH3: NovaScreen (NVS) G Protein-Coupled Receptor Assay for rat Histamine Receptor (H3) (AID 2283303). Put shortly: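 Filter-binding radioligand competition on rat forebrain membranes, 1 h incubation; compounds screened at 25 µM in duplicate and followed in concentration series to 50 µM, loss of bound signal vs DMSO.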

The target in test [20] is human Neonicotinoid receptor (NNR), CHRNA2 (gene 1135) (UniProt Q15822). Put plainly: NVS_LGIC_hNNR_NBungSens: NovaScreen (NVS) Ligand-Gated Ion Channel Assay for human Neonicotinoid receptor (NNR) (AID 2283313). Put shortly:
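Compounds first screened in duplicate at 25 uM, then actives re-tested in single-replicate dose series up to 50 uM. Binding measured as displacement of specific radioligand from neuroblastoma membrane receptors after 2 h, scintillation read on filters.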

Sequence of rat Glutamate, AMPA Site (AMPA), Gria1 (gene 50592) (P19490 whole entry, looked up): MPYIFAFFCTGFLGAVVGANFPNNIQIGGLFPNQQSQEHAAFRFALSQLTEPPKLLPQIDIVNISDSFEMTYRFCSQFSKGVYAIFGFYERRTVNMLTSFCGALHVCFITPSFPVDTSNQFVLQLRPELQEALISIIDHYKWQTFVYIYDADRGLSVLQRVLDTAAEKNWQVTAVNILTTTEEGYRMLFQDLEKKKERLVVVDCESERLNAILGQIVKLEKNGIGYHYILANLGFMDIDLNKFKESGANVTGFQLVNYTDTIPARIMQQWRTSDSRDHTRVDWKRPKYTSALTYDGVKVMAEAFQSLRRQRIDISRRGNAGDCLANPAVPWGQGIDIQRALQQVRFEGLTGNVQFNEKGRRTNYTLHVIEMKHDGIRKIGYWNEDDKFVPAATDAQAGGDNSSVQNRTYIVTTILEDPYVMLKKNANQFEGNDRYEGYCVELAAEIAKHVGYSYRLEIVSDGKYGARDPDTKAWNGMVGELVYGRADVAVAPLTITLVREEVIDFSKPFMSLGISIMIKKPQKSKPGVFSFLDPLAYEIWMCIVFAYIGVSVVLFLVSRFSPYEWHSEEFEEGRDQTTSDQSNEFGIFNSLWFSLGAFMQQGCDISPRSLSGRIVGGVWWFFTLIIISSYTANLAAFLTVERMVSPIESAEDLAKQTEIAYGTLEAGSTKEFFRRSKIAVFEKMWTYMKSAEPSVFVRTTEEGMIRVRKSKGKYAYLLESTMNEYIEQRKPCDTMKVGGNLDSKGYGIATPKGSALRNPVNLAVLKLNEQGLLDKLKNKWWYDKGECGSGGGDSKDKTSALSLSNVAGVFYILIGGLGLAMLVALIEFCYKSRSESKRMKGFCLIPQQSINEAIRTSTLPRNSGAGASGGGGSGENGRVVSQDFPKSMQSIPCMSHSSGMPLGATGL
Sequence of rat Opioid Receptor, Non-selective Sodium (Na+) Binding, Oprm1 (gene 25601) (P33535 whole entry, looked up): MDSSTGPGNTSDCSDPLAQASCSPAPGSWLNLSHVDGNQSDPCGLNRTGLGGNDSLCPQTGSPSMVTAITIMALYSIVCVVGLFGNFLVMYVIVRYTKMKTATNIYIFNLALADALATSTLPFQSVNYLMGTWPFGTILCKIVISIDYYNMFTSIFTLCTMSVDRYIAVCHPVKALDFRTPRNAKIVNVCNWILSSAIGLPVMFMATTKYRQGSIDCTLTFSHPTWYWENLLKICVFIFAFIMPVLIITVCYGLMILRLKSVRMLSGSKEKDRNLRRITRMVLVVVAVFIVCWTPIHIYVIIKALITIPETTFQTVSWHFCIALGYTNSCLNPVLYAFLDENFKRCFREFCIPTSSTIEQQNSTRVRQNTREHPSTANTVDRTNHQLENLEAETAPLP
Sequence of rat Opioid Receptor, Non-selective Binding, Oprm1 (gene 25601) (P33535 whole entry, looked up): as above
Sequence of rat Somatostatin Receptor (SST), Sstr1 (gene 25033) (P28646 whole entry, looked up): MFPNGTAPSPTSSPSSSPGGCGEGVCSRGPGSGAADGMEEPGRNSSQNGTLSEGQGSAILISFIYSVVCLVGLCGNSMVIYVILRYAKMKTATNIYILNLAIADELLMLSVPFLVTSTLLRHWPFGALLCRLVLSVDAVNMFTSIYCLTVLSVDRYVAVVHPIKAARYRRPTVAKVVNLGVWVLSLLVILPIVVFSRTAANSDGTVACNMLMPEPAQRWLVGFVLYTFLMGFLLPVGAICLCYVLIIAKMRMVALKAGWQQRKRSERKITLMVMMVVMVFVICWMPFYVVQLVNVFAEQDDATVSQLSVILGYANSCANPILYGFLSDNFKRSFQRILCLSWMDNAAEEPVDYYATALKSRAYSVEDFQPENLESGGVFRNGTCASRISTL
Sequence of rat Neurokinin-1 Receptor (NK1), Tacr1 (gene 24807) (P14600 whole entry, looked up): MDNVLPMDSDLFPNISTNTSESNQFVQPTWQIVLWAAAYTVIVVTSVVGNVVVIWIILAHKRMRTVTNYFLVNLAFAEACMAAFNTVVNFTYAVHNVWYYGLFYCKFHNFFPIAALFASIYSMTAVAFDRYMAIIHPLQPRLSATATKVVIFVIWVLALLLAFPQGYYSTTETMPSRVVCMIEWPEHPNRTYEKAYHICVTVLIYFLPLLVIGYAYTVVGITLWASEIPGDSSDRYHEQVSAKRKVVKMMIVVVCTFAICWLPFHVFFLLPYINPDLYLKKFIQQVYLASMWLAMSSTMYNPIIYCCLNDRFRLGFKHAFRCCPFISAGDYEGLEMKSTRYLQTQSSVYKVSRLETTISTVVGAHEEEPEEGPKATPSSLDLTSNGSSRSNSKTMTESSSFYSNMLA
Sequence of rat Neurokinin-3 Receptor (NK3), Tacr3 (gene 24808) (P16177 whole entry, looked up): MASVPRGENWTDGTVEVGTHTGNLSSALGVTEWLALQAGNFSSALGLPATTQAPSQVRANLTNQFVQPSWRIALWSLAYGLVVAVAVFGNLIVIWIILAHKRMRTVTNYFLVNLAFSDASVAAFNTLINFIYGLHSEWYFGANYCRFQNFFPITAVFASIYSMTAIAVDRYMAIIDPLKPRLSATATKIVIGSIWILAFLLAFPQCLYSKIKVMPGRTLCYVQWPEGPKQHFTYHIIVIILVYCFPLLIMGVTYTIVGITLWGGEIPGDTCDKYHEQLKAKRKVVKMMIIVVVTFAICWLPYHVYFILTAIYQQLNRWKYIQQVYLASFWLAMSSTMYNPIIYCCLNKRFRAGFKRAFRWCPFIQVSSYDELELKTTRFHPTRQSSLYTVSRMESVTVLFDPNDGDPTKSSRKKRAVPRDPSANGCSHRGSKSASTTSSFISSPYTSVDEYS
Sequence of rat Neonicotinoid receptor (NNR), Chrna7 (gene 25302) (Q05941 whole entry, looked up): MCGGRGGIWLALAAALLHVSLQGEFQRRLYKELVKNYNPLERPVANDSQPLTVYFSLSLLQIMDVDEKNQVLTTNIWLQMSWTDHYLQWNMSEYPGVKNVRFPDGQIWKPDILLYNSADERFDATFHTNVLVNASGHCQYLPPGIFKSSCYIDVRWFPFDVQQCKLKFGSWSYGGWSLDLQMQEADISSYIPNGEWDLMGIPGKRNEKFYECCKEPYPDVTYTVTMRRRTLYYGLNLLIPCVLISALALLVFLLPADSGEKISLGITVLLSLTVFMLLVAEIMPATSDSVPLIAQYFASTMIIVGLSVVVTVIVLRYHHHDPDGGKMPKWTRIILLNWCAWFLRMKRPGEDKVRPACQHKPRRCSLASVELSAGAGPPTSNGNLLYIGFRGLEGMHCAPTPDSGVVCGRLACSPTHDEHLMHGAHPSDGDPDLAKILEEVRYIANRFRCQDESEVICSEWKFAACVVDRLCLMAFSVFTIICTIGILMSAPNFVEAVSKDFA
Sequence of Metabotropic glutamate receptor 1 (Rattus norvegicus) (P23385 whole entry, looked up): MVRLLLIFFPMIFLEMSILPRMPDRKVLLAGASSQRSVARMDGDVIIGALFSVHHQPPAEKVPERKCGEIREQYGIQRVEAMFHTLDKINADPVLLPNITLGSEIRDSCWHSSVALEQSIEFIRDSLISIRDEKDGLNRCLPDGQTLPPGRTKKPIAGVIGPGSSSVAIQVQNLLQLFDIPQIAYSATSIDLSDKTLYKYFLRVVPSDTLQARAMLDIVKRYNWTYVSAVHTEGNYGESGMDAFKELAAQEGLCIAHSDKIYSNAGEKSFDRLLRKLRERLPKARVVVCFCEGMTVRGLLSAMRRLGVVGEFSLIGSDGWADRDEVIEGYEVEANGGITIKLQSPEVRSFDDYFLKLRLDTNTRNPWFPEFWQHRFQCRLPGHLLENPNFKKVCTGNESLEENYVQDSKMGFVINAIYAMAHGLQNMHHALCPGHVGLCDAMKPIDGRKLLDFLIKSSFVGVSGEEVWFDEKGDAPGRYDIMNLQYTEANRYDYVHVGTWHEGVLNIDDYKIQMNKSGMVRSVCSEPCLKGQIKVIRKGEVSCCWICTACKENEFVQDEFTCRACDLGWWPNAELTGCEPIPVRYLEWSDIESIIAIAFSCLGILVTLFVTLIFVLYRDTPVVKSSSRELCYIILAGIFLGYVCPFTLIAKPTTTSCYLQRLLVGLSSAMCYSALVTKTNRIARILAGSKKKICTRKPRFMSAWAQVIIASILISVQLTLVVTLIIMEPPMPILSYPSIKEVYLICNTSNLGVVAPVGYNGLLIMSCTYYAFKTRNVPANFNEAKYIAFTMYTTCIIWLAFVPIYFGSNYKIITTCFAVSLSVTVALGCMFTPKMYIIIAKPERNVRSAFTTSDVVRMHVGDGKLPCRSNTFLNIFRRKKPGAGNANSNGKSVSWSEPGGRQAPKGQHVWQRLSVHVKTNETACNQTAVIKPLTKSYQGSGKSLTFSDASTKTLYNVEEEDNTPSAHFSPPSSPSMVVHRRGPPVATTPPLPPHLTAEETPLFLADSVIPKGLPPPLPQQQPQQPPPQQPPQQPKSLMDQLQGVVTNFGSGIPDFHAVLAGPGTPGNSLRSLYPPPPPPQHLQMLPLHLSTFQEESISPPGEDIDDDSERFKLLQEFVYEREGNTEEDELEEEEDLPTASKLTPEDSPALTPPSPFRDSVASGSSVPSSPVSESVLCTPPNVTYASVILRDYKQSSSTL
Sequence of bovine Gamma-Aminobutyric Acid Type A Receptor BDZ, alpha 5 site (GABARa5), GABRA5 (gene 523515) (Q08E50 whole entry, looked up): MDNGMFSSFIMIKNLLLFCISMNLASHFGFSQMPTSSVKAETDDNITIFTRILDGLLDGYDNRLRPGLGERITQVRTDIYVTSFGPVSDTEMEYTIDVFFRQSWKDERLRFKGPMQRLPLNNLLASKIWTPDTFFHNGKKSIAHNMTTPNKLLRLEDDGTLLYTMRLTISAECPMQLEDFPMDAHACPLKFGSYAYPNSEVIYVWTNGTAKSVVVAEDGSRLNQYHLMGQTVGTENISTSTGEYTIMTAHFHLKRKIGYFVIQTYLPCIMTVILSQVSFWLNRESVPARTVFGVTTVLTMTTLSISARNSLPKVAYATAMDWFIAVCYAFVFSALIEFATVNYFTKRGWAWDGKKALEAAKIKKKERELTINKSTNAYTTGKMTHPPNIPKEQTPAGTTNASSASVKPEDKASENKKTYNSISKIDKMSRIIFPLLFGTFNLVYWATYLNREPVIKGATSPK

Regarding `CC(c1ccc(O)cc1)(c1ccc(O)cc1)c1ccc(O)cc1`, the call in test [1] and in test [2] was inactive.
Turning to `CCOP(=S)(OCC)SCSC(C)(C)C`, the molecule was classed as inactive in test [3].
In the case of `CCCCCCCCCc1ccc(O)cc1`, the molecule was called inactive in test [4] and in [5].
Take `O=C(NC(=O)c1c(F)cccc1F)Nc1cc(Cl)c(OC(F)(F)C(F)F)c(Cl)c1`: the outcome in test [6] was inactive.
For the molecule `Cc1cccc(C)c1N`, the molecule was classed as inactive in [2].
As to `Oc1ccc(C(c2ccc(O)cc2)(C(F)(F)F)C(F)(F)F)cc1`, the AC50 in test [6] is 25 µM (active); in [7] it was 5.87 µM (active).
Consider `CC(C)(c1ccccc1)c1ccc(O)cc1`, for which the call in test [6] was inactive. Also, the figures for the AC50 in test [8] and in test [7] were 25 µM (active) and 31.4 µM (active), respectively.
As to `CCC(C)(CC)c1cc(NC(=O)c2c(OC)cccc2OC)on1`, the result in test [4], in test [8] and in test [10] was inactive. For the same molecule, the AC50 in [9] is 2.57 µM (active).
`Clc1ccc(C(c2ccccc2Cl)C(Cl)(Cl)Cl)cc1` (centres undefined): the outcome in [5] and in [2] was inactive.
Regarding `CCC(C)(c1ccc(O)cc1)c1ccc(O)cc1`, the AC50 in [6] was 25 µM (active); in test [11], 15.6 µM (active); in test [7], 13.7 µM (active).
In the case of `CN(C)CCO`, the AC50 in test [8] was 25 µM (active).
Regarding `CCCCCCCCCC[N+](C)(C)CCCCCCCCCC`, the AC50 in test [12] was 17.6 µM (active); in test [16], 41.7 µM (active); in [8] it was 10.2 µM (active); in test [7], 1.03 µM (active). Further, the result in test [13], in [14], in test [4], in test [6] and in [15] was inactive.
Consider `C[C@]12CCC(=O)C=C1CC[C@@H]1[C@@H]2CC[C@]2(C)C(=O)CC[C@@H]12`, for which the outcome in test [6] and in test [11] was inactive. Moreover, the figures for the AC50 in test [15] and in [7] were 17.6 µM (active) and 25 µM (active), respectively.
`CCSC(=O)N(CC)C1CCCCC1`: the AC50 in test [14] is 40.1 µM (active).
On to `Cc1cc(O)ccc1Cl`, for which the result in [17] was inactive.
On to `O=C(N[C@H]1CN2CCC1CC2)c1cc2ccoc2cn1`, for which the call in test [18] and in [5] was inactive. For the same molecule, the AC50 in test [19] was 1.75 µM (active); in [13], 16.4 µM (active); in test [20], 17.7 µM (active); in test [3] it was 0.0114 µM (active); in [7] it was 11.7 µM (active).
Take `COc1ccc(O)c(C(C)(C)C)c1`: the AC50 in test [7] is 38.2 µM (active).
With `C[C@]12CCC(=O)C=C1CC[C@@H]1[C@@H]2CC[C@@]2(C)[C@H]1CC[C@]2(C)O`, the AC50 in [7] was 3.26 µM (active).
On to `CC1=C2C[C@H]3[C@@H](CC=C4C[C@@H](O)CC[C@@]43C)[C@@H]2CC[C@]12O[C@@H]1C[C@H](C)CN[C@H]1[C@H]2C`, for which the molecule was classed as inactive in test [11]. Also, the AC50 in test [7] was 0.171 µM (active).
For `ClC1=C(Cl)[C@]2(Cl)[C@@H]3[C@H]4C[C@H]([C@@H]5O[C@H]45)[C@@H]3[C@@]1(Cl)C2(Cl)Cl`, the AC50 in test [15] is 9.78 µM (active). In addition, the result in [5] was inactive.
In the case of `ClC1=C(Cl)[C@]2(Cl)[C@@H]3[C@@H]4C[C@@H]([C@H]5O[C@@H]45)[C@@H]3[C@@]1(Cl)C2(Cl)Cl`, the AC50 in test [15] is 10.6 µM (active).
`CCC(=O)O[C@H]1CC[C@H]2[C@@H]3CCC4=CC(=O)CC[C@]4(C)[C@H]3CC[C@]12C`: the outcome in test [12], in [4] and in test [5] was inactive.
For the molecule `Cc1cc2c3c(c1)C(c1ccccc1)=N[C@@H](NC(=O)c1ccncc1)C(=O)N3CC2`, the molecule was classed as inactive in test [14] and in test [6]. Moreover, the AC50 in test [4] is 0.073 µM (active); in test [1] it was 25 µM (active); in [10], 1.43 µM (active).
